According to PubChem BioAssay (NCI):
Compounds without any hit were thinned out: in the full panel of roughly 79,000, 15% have a hit. Values without a mark were called inactive. Active and inactive are the calls of the source. Rule as the data show it: active = growth inhibition above about 70%; inactive = the rest.

What was measured:
[1] = NCI Yeast Anticancer Drug Screen. Data for the rad50 strain (AID 155);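 also: 0% = growth of vehicle-only cultures of the same strain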; details: S. cerevisiae rad50 strain growth inhibition, hits give high values; at 50.0 µM unless noted
Summary of the method: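 DNA repair mutant yeast, compound exposure, growth read-out; inhibition is taken relative to vehicle.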

[2] = NCI Yeast Anticancer Drug Screen. Data for the mec2-1 strain (AID 157); details: S. cerevisiae mec2-1 strain, hits give high values; at 50.0 µM unless noted
Summary of the method: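 Readout is yeast growth inhibition, normalised to vehicle-treated controls, in the mec2-1 strain exposed to compound.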

[3] = NCI Yeast Anticancer Drug Screen. Data for the sgs1 mgt1 strain (AID 161);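 also: 0% = growth of cultures given vehicle only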; details: S. cerevisiae sgs1 mgt1 strain, hits give high values; at 50.0 µM unless noted
Summary of the method: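 Growth of a repair-deficient yeast mutant was monitored after compound treatment and expressed as inhibition relative to vehicle-treated cultures.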

[4] = NCI Yeast Anticancer Drug Screen. Data for the cln2 rad14 strain (AID 165);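 also: 0% = growth equal to vehicle treated cultures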; details: S. cerevisiae cln2 rad14 strain, hits give high values; at 50.0 µM unless noted
Summary of the method: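 Relative to vehicle controls, growth inhibition of compound-treated cln2 rad14 yeast was recorded.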

[5] = NCI Yeast Anticancer Drug Screen. Data for the bub3 strain (AID 167); details: S. cerevisiae bub3 mutant strain, hits give high values; at 50.0 µM unless noted
Summary of the method: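 In this screen, a yeast mutant lacking normal mitotic checkpoint function is challenged with compound. Relative growth versus vehicle gives the inhibition value.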

[6] = NCI Yeast Anticancer Drug Screen. Data for the mlh1 rad18 strain (AID 175); details: S. cerevisiae mlh1 rad18 strain growth inhibition, hits give high values; at 50.0 µM unless noted
Summary of the method: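 Test agents were incubated with a yeast strain of defined genotype (DNA damage repair defect). Inhibition of growth was derived by comparison with vehicle-exposed cultures.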

## NNc1nc(NCc2ccco2)c2[nH]cnc2n1
[1]
  growth inhibition: -10%
[2]
  growth inhibition: -7.95%
[3]
  growth inhibition: 1.5%
[4]
  growth inhibition: 2.45%
[5]
  growth inhibition: 2.5%
[6]
  growth inhibition: 12.8%

## C/C(CC(=O)Nc1cc(C)ccc1C)=N\NC(=O)c1ccncc1
[1]
  growth inhibition: 11.8%
[2]
  growth inhibition: -0.4%
[3]
  growth inhibition: 10.7%
[4]
  growth inhibition: 22.7%
[5]
  growth inhibition: -0.75%
[6]
  growth inhibition: 1.15%

## CN1CCC/C1=N\C(=Nc1ccccc1)N1CCCC1
[1]
  growth inhibition: 7.95%
[2]
  growth inhibition: -1.8%
[3]
  growth inhibition: -6.05%
[4]
  growth inhibition: 12.5%
[5]
  growth inhibition: -4.35%
[6]
  growth inhibition: -9.15%

## CCOC(=O)c1c(C)[nH]c(C=O)c1C
[1]
  growth inhibition: 5.65%
[2]
  growth inhibition: 9.3%
[3]
  growth inhibition: 0.25%
[4]
  growth inhibition: 16.7%
[5]
  growth inhibition: -0.25%
[6]
  growth inhibition: 4.4%

## CC(=O)OCC1OC(n2c(Br)nc3c(=O)[nH]c(N)nc32)C(OC(C)=O)C1OC(C)=O (stereo not drawn)
[1]
  growth inhibition: -1.5%
[2]
  growth inhibition: 4.3%
[3]
  growth inhibition: 0.8%
[4]
  growth inhibition: -14.8%
[5]
  growth inhibition: -10.2%
[6]
  growth inhibition: 5.6%

## NC(Cc1ccc2nc3c4ccccc4c(=O)cc-3oc2c1)C(=O)O (stereo not drawn)
[1]
  growth inhibition: -23.4%
[2]
  growth inhibition: -40.9%
[3]
  growth inhibition: -14.6%
[4]
  growth inhibition: 19.3%
[5]
  growth inhibition: 10.1%
[6]
  growth inhibition: -13.7%

## COc1cc(C2c3cc4c(c(OC5OC(CO)C(O)C5O)c3CC3COC(=O)C32)OCO4)cc(OC)c1OC (stereo not drawn)
[1]
  growth inhibition: 34.4%
[2]
  growth inhibition: 6.65%
[3]
  growth inhibition: 17.9%
[4]
  growth inhibition: 19.9%
[5]
  growth inhibition: -0.95%
[6]
  growth inhibition: 5.7%

## COc1ccc(/C=C2\N=C(N3CCCC(CO)C3)NC2=O)cc1 (stereo not drawn)
[1]
  growth inhibition: -35.1%
[2]
  growth inhibition: -2.4%
[3]
  growth inhibition: 8.3%
[4]
  growth inhibition: 1.9%
[5]
  growth inhibition: -3.85%
[6]
  growth inhibition: -34%

## CN1C(=O)CCC1c1nc2ccccc2[nH]1 (stereo not drawn)
[1]
  growth inhibition: 0.15%
[2]
  growth inhibition: 9.95%
[3]
  growth inhibition: -3.05%
[4]
  growth inhibition: -17.9%
[5]
  growth inhibition: 6.45%
[6]
  growth inhibition: 20.4%

## N#CC1CC2CC1C1OC21 (stereo not drawn)
[1]
  growth inhibition: -15.4%
[2]
  growth inhibition: -10.3%
[3]
  growth inhibition: -14.1%
[4]
  growth inhibition: 9.35%
[5]
  growth inhibition: -2.25%
[6]
  growth inhibition: -5.9%

## O=C(O)CN(CCO)CCN(CC(=O)O)CC(=O)O.[Fe+2]
[1]
  growth inhibition: 6%
[2]
  growth inhibition: -32%
[3]
  growth inhibition: -18.5%
[4]
  growth inhibition: 18.6%
[5]
  growth inhibition: -14.5%
[6]
  growth inhibition: 2.25%

## O=C(CI)NCc1cn(C2CC(O)C(CO)O2)c(=O)[nH]c1=O (stereo not drawn)
[1]
  growth inhibition: 4.9%
[2]
  growth inhibition: 3.85%
[3]
  growth inhibition: 5.85%
[4]
  growth inhibition: 19.8%
[5]
  growth inhibition: 1.15%
[6]
  growth inhibition: 3.3%

## CCc1cccc(CC)c1NC(=O)OCCN(CC)CC
[1]
  growth inhibition: -3.8%
[2]
  growth inhibition: -16.9%
[3]
  growth inhibition: 10.4%
[4]
  growth inhibition: 16.8%
[5]
  growth inhibition: 11.6%
[6]
  growth inhibition: 4.15%

## O=C(O)c1cccc2c(=O)c3ccccc3oc12
[1]
  growth inhibition: -13.9%
[2]
  growth inhibition: -39.8%
[3]
  growth inhibition: -16.9%
[4]
  growth inhibition: 8.25%
[5]
  growth inhibition: -32.4%
[6]
  growth inhibition: 0.85%

## COc1ccc(-c2sc(/N=C/c3ccc(N(C)CCC#N)cc3)c(C#N)c2C)cc1OC
[1]
  growth inhibition: 4%
[2]
  growth inhibition: -1.05%
[3]
  growth inhibition: 28.1%
[4]
  growth inhibition: 16.4%
[5]
  growth inhibition: 18.3%
[6]
  growth inhibition: 15.3%

## CC(C)=NOc1ccccc1[N+](=O)[O-]
[1]
  growth inhibition: 8.65%
[2]
  growth inhibition: 6.15%
[3]
  growth inhibition: 7.15%
[4]
  growth inhibition: -14.7%
[5]
  growth inhibition: -13.2%
[6]
  growth inhibition: 12.1%

## OC1CN(c2ccc(Br)cc2)CC(O)CN(c2ccc(Br)cc2)C1 (stereo not drawn)
[1]
  growth inhibition: 98.7% (active)
[2]
  growth inhibition: 99.7% (active)
[3]
  growth inhibition: 99.7% (active)
[4]
  growth inhibition: 99.5% (active)
[5]
  growth inhibition: 99.5% (active)
[6]
  growth inhibition: 99.7% (active)

## O=C1c2ccccc2CCC1c1ccccc1 (stereo not drawn)
[1]
  growth inhibition: -1.65%
[2]
  growth inhibition: -0.7%
[3]
  growth inhibition: -5.2%
[4]
  growth inhibition: -1.05%
[5]
  growth inhibition: -10.7%
[6]
  growth inhibition: -23.4%

## CC1(C)C2CCC1(C)C(/C=N/NC(N)=O)C2 (stereo not drawn)
[1]
  growth inhibition: 5.4%
[2]
  growth inhibition: 17.8%
[3]
  growth inhibition: -5.6%
[4]
  growth inhibition: -46%
[5]
  growth inhibition: 20.4%
[6]
  growth inhibition: 12.8%

## O=C(O)CCc1[nH]c(I)nc1I
[1]
  growth inhibition: 17.1%
[2]
  growth inhibition: 14.3%
[3]
  growth inhibition: 5.3%
[4]
  growth inhibition: -0.7%
[5]
  growth inhibition: -7.45%
[6]
  growth inhibition: 29.5%

## O=c1oc2ccccc2cc1-c1nc2ccccc2c(=O)[nH]1
[1]
  growth inhibition: 17.8%
[2]
  growth inhibition: 8.1%
[3]
  growth inhibition: -20.9%
[4]
  growth inhibition: 13.7%
[5]
  growth inhibition: -4.9%
[6]
  growth inhibition: -50.9%

## Nc1ncnc2c1ccn2COCCO
[1]
  growth inhibition: -8.25%
[2]
  growth inhibition: 1.55%
[3]
  growth inhibition: 4.7%
[4]
  growth inhibition: -43.9%
[5]
  growth inhibition: -12.5%
[6]
  growth inhibition: -3.9%

## C[n+]1cn(-c2nc3ccccc3nc2[N-]S(=O)(=O)c2ccccc2)c2ccccc21
[1]
  growth inhibition: -0.2%
[2]
  growth inhibition: -5.7%
[3]
  growth inhibition: -13.2%
[4]
  growth inhibition: -18.4%
[5]
  growth inhibition: -20.1%
[6]
  growth inhibition: -38.5%

## O=C(O)NC(=O)c1cc([N+](=O)[O-])ccc1COC1CCCCO1 (stereo not drawn)
[1]
  growth inhibition: 5.95%
[2]
  growth inhibition: -0.85%
[3]
  growth inhibition: 2.55%
[4]
  growth inhibition: -11.7%
[5]
  growth inhibition: 14.9%
[6]
  growth inhibition: 0.75%

## CC(=O)OCCc1cccnc1/C=N/O
[1]
  growth inhibition: -12.9%
[2]
  growth inhibition: -22.5%
[3]
  growth inhibition: -1.4%
[4]
  growth inhibition: 20.6%
[5]
  growth inhibition: -16.4%
[6]
  growth inhibition: -5.2%

## CC(C)(C(N)C(=O)O)C(N)C(=O)O (stereo not drawn)
[1]
  growth inhibition: 16.4%
[2]
  growth inhibition: 4.8%
[3]
  growth inhibition: -17.4%
[4]
  growth inhibition: -11.9%
[5]
  growth inhibition: -3.55%
[6]
  growth inhibition: -8.8%

## CC(CN(C)C)C(=O)/C=C/c1ccc(Cl)cc1 (stereo not drawn)
[1]
  growth inhibition: 20%
[2]
  growth inhibition: 19%
[3]
  growth inhibition: 1.75%
[4]
  growth inhibition: 2.8%
[5]
  growth inhibition: -13.7%
[6]
  growth inhibition: 18.4%

## CC1=C(C(=O)Nc2ccccc2)C(c2ccc3c(c2)OCO3)C(C(=O)Nc2ccccc2)=C(C)N1
[1]
  growth inhibition: 38.3%
[2]
  growth inhibition: 33.5%
[3]
  growth inhibition: 10.5%
[4]
  growth inhibition: 17.1%
[5]
  growth inhibition: 38.5%
[6]
  growth inhibition: 27.1%

## CC(=O)NC1CCC(CCC2CCCCC2)CC1 (stereo not drawn)
[1]
  growth inhibition: 0.55%
[2]
  growth inhibition: 5.3%
[3]
  growth inhibition: 2.45%
[4]
  growth inhibition: 2.25%
[5]
  growth inhibition: -5.9%
[6]
  growth inhibition: -9.75%

## CCC(CC)NC(CC)COC(=O)c1ccc(N)cc1 (stereo not drawn)
[1]
  growth inhibition: 8.4%
[2]
  growth inhibition: -4.3%
[3]
  growth inhibition: -0.05%
[4]
  growth inhibition: -0.5%
[5]
  growth inhibition: 5.8%
[6]
  growth inhibition: -4.9%

## CCOC(=O)C(CCc1ccccc1[N+](=O)[O-])(CCc1ccccc1[N+](=O)[O-])C(=O)OCC
[1]
  growth inhibition: 12.3%
[2]
  growth inhibition: -0.7%
[3]
  growth inhibition: 6.35%
[4]
  growth inhibition: -9%
[5]
  growth inhibition: 10.7%
[6]
  growth inhibition: 37.7%

## CC(C)CCCC(C)C1CCC2C3CC=C4CC(OC(=O)Nc5ccc(S(=O)(=O)NC6CCCCC6)cc5)CCC4(C)C3CCC12C (stereo not drawn)
[1]
  growth inhibition: -1.85%
[2]
  growth inhibition: -4.35%
[3]
  growth inhibition: 12.7%
[4]
  growth inhibition: -38.1%
[5]
  growth inhibition: -12.4%
[6]
  growth inhibition: 8.25%

## O=C(O)C(NCCCCCNC(C(=O)O)c1ccccc1)c1ccccc1 (stereo not drawn)
[1]
  growth inhibition: 15.8%
[2]
  growth inhibition: 21.2%
[3]
  growth inhibition: 15.9%
[4]
  growth inhibition: 24.9%
[5]
  growth inhibition: 13.9%
[6]
  growth inhibition: 24.6%

## CC1=NN(C(=O)CC(=O)Nc2ccc(C)cc2)C(=O)C1N=Nc1ccc(S(=O)(=O)c2ccc(N=NC3C(=O)N(C(=O)CC(=O)Nc4ccc(C)cc4)N=C3C)cc2)cc1 (stereo not drawn)
[1]
  growth inhibition: 49.8%
[2]
  growth inhibition: 36%
[3]
  growth inhibition: 36.8%
[4]
  growth inhibition: 21.2%
[5]
  growth inhibition: -1.2%
[6]
  growth inhibition: 39.6%

## CCCCCCCCCc1cc(=O)c2c(O)cccc2o1
[1]
  growth inhibition: -25.8%
[2]
  growth inhibition: -30.6%
[3]
  growth inhibition: -11%
[4]
  growth inhibition: -20.1%
[5]
  growth inhibition: 18.6%
[6]
  growth inhibition: -22.4%

## CCCC1OC(c2cc3c(cc2Br)OCO3)OCC1CC (stereo not drawn)
[1]
  growth inhibition: -4.5%
[2]
  growth inhibition: -8.9%
[3]
  growth inhibition: 9.25%
[4]
  growth inhibition: 3.1%
[5]
  growth inhibition: 23.1%
[6]
  growth inhibition: -4.7%

## CC1(C)SC(c2ccccc2)SC(c2ccccc2)S1 (stereo not drawn)
[1]
  growth inhibition: 13.7%
[2]
  growth inhibition: 1.4%
[3]
  growth inhibition: -3.3%
[4]
  growth inhibition: 3.25%
[5]
  growth inhibition: -0.8%
[6]
  growth inhibition: 17.4%

## Fc1ccc2c(c1)-c1ccccc1C2
[1]
  growth inhibition: -0.1%
[2]
  growth inhibition: -14.6%
[3]
  growth inhibition: -2.65%
[4]
  growth inhibition: 4.95%
[5]
  growth inhibition: -0.95%
[6]
  growth inhibition: -19.6%
